Results taken from PubChem BioAssay.
Inconclusive results are not listed. Active and inactive are the calls of the source.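 The calls were made as follows, unless noted: active = inhibition above the screen-wide mean plus 3 SD, about 51%; inactive = the rest.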

Assays:
[1] = yeast TOR pathway RPL19A-GFP modulators, primary screen, cell-based, S. cerevisiae, multiplex flow cytometry (AID 1862; in the data active = percent of DMSO control GFP below about 86%;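 also: lower values mimic rapamycin by blocking the RPL19A rise seen in DMSO cells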); conditions: S. cerevisiae RPL19A-GFP strain, flow cytometry fluorescence, 3 h; at 10 µM; stronger effect = lower value
[2] = modulators of MEP2-GFP levels in yeast, primary screen, S. cerevisiae, multiplex flow cytometry (AID 1867;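 active = GFP response, as percent of the DMSO control, above the screen-wide mean plus 3 SD, about 139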;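 also: median GFP channel fluorescence of barcode-gated MEP2-GFP cells measured by flow cytometry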); conditions: S. cerevisiae MEP2-GFP strain, 3 h, at 10 µM, stronger effect = higher value, 100% means same as DMSO wells
[3] = modulators of CIT2-GFP expression in yeast, primary screen, S. cerevisiae, GFP fusion, multiplex flow cytometry (AID 1870;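 active = percent response above a set limit, the screen-wide mean plus 3 SD, cut at about 130% in these data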;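 also: barcoded CIT2-GFP strain pooled with four other GFP strains with rapamycin as positive control; median GFP fluorescence per well over plate mean of DMSO wells so 100% = DMSO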); conditions: 3 h, at 10 µM, stronger effect = higher value
[4] = modulators of LAP4-GFP expression in yeast, primary screen, S. cerevisiae, multiplex flow cytometry (AID 1873;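 active = GFP signal, as percent of the solvent control, above the screen mean plus 3 SD, about 149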); conditions: 3 h, at 10 µM, stronger effect = higher value
[5] = modulators of AGP1-GFP expression in yeast TOR pathway, primary screen, cell-based, multiplex flow cytometry, S. cerevisiae (AID 1887;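 active = GFP signal above the screen-wide mean plus 3 SD, that is over about 124.5% of the solvent control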;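 also: AGP1-GFP fusion strain of S. cerevisiae within a five-strain barcoded multiplex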); conditions: 3 h, at 10 µM, stronger effect = higher value
[6] = inhibitors of CD8+ T cell-vesicle binding, pilot screen, LFA-1/ICAM-1 modulator project, MLPCN validation set, flow cytometry (AID 2523;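 active = response below a set limit, under 55% cells CD8-positive and vesicle-bound, and CD8 cells' 90th-percentile brightness under 279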;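 as to vesicle binding response: mean PE anti-B7-1 fluorescence of CD8+ cells relative to row control; 100% = QL9-loaded vesicles with DMSO vehicle in the same plate row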); conditions: 2C mouse CD8+ T cells, at 7 µM, stronger effect = lower value; double positive events: measured here: CD8+/vesicle+ event percentage
[7] = target: Integrin beta-1 (Homo sapiens) + Integrin alpha-4 (Homo sapiens) (UniProt P13612+P05556); test: inhibition of HUTS-21 binding to VLA-4, pilot screen, VLA-4 allosteric modulator project, U937 cells, HUTS-21 mAb, flow cytometry, validation set (AID 2674;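 active = inhibition above 50%, about 3 SD of the validation set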;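 also: antibody binding induced by the VLA-4 ligand LDV present at three times its Kd; 0% = LDV ligand with antibody and no compound and 100% = antibody without LDV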); conditions: HUTS-21 LIBS mAb binding, at 6.7 µM, stronger effect = higher value, binding induced by LDV ligand
[8] = superoxide lowering in aged yeast cells, pilot screen, validation compound set (AID 2706;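 active = superoxide response below 65% of plate, a cut near 3 SD across the whole screen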;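 also: yeast exposed to compound for one week at 30 degrees C before staining; 100% = mean of all compound wells on the same plate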); conditions: S. cerevisiae aging, superoxide DHE fluorescence; at 10 µM; stronger effect = lower value
[9] = target: Beta-adrenergic receptor kinase 1 (Homo sapiens) (UniProt P25098); test: GRK2 binders displacing RNA aptamer, biochemical, validation, human GRK2, bead flow cytometry (AID 488806;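 active = aptamer binding inhibition above 30%, about 3 SD of noise from non-fluorescent compounds; inactive = inhibition at or below 30%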); conditions: bead-bound GRK2, FAM-aptamer displacement, at 10 µM, stronger effect = higher value
[10] = target: Beta-2 adrenergic receptor (Homo sapiens) (UniProt P07550); test: beta2AR agonists driving receptor internalization, pilot screen, cell-based, FAP fluorogen, flow cytometry, validation set (AID 504459;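 active = percent response above 42, roughly 3 SD of non-fluorescent test compounds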;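 also: agonist-driven loss of surface beta2AR via internalization measured by FAP dye flow cytometry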); conditions: Am2.2-beta2AR cells, FAP surface receptor flow cytometry; at 10 µM; stronger effect = higher value
[11] = target: AP-2 complex subunit beta (Homo sapiens) (UniProt P63010); test: inhibitors of arrestin peptide binding to AP2, pilot screen, biochemical, validation set, GST-AP2 beads, flow cytometry (AID 504541;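 active = inhibition above 54%, about 3 SD of non-fluorescent compounds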;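 also: AP2 carries R879A mutation and is captured from E. coli lysate; bead-bound FITC arrestin peptide fluorescence measuring arrestin peptide binding to AP2; 0% = DMSO wells and 100% = excess unlabeled arrestin peptide control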); conditions: FITC arrestin peptide, at 10 µM, stronger effect = higher value, AP2 beta2 appendage fragment, R879A mutant
[12] = yeast V-ATPase proton transport modulators, S. cerevisiae, pHLuorin, HTS validation (AID 504600; in the data active = response above about 15%;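 also: plate controls were DMSO for no effect and reference compound for full effect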); conditions: S. cerevisiae pHLuorin cytosolic pH, at 10 µM, stronger effect = higher value
[13] = test system: anti-desmoglein-3 scFv antibody binding to human DSG3; test: inhibitors of anti-DSG3 scFv binding to DSG3, pilot screen, biochemical, validation compound set, bead-based, flow cytometry (AID 588368;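 active = binding below the plate cutoff, the plate median minus 3 SD, with a reading above zero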;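 also: signal is the median channel fluorescence of bead-bound GFP antibody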); conditions: Protein G beads, DSG3-Fc, scFv-GFP binding, at 10 µM, stronger effect = lower value
[14] = inhibitors of fungal efflux pumps CDR1, CDR2, MDR1, pilot screen, validation compound set, multiplex, phenotypic (AID 588506;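 active = efflux inhibition above 0.42, the validation set average plus 4 SD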;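 also: Nile Red retained in cells so higher fluorescence means more efflux inhibition; 0 = negative control wells and 1 = enniatin B 25 µM full block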); conditions: S. cerevisiae pump-expressing triplex, Nile Red efflux flow cytometry; at 10 µM; stronger effect = higher value; the pumps come from Candida albicans
[15] = target: ATP-binding cassette sub-family B member 6 (Homo sapiens) (UniProt Q9NP58); test: ABCB6 transporter inhibitors, pilot screen, K562-ABCB6 cells, flow cytometry, validation set (AID 588550); conditions: K562-ABCB6 porphyrin accumulation, 1 h, at 10 µM, stronger effect = higher value;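 also: 0% = DMSO wells and 100% = benzethonium chloride 70 µM positive control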
[16] = promoters of myeloid differentiation in arrested cells, primary screen, cell-based, GFP/MAC1 double positive, flow cytometry, validation set (AID 588685;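 active = differentiation response of at least 50%, scaled between solvent and reference control, from cells with both markers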;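 also: compound exposure lasts four days before antibody staining and flow analysis; 0% = DMSO wells and 100% = 5 µM fulvestrant positive control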); conditions: ER-HoxA9 marrow cells, stronger effect = higher value, normalized: vehicle 0, fulvestrant 100

Chain of Beta-adrenergic receptor kinase 1 (Homo sapiens) (P25098 whole entry, looked up): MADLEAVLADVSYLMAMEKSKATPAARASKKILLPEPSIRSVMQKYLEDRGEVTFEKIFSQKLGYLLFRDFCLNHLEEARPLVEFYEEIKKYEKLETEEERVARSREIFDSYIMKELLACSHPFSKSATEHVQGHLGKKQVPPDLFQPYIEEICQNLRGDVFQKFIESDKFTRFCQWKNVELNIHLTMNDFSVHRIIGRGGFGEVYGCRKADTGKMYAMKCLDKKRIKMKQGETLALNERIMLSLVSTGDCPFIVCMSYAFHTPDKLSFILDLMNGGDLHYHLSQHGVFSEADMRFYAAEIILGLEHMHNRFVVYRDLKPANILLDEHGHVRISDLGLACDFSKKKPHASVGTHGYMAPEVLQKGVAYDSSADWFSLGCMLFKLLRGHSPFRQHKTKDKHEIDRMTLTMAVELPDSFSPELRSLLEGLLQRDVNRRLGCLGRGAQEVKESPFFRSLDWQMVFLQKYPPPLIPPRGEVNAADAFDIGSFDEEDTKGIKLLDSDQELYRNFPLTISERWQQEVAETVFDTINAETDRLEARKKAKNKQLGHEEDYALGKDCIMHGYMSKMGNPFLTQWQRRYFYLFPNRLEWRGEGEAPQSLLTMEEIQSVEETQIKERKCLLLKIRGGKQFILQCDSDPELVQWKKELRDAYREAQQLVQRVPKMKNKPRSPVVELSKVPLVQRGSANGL
Chain of Beta-2 adrenergic receptor (Homo sapiens) (P07550 whole entry, looked up): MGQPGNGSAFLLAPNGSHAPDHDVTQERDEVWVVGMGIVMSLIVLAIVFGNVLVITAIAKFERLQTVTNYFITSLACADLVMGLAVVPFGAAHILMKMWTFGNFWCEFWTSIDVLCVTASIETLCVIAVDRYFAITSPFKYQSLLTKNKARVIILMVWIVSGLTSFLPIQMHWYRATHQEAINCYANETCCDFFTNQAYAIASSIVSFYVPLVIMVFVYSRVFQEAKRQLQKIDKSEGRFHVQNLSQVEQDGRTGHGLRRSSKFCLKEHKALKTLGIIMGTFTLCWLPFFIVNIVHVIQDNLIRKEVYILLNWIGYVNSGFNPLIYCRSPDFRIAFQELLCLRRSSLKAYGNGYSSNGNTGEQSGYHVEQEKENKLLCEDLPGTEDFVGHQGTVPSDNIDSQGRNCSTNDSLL
Chain of AP-2 complex subunit beta (Homo sapiens) (P63010 whole entry, looked up, the tested form may be a part, one chain of several): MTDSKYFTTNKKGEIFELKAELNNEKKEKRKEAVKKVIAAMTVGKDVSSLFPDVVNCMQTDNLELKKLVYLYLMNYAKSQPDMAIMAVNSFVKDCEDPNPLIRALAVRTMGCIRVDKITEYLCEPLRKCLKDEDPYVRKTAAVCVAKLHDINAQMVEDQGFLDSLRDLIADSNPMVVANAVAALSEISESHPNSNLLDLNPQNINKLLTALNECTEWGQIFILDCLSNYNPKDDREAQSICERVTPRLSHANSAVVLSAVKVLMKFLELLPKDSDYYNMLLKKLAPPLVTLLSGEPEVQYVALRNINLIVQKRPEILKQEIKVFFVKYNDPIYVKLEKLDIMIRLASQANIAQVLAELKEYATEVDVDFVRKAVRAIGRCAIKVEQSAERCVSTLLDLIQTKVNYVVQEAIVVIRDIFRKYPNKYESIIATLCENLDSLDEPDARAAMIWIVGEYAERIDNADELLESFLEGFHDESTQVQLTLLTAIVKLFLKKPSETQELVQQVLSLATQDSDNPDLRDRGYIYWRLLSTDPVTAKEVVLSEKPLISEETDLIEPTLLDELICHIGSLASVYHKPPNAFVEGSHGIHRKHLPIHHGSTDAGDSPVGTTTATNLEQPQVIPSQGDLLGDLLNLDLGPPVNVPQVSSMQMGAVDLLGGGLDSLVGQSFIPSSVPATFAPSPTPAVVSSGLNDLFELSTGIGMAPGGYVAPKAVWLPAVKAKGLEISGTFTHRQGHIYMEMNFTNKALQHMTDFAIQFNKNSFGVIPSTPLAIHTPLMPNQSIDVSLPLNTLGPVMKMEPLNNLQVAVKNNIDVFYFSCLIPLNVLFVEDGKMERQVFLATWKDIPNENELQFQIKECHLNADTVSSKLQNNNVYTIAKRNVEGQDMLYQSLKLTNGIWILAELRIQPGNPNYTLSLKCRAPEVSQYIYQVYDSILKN
Chain of ATP-binding cassette sub-family B member 6 (Homo sapiens) (Q9NP58 whole entry, looked up): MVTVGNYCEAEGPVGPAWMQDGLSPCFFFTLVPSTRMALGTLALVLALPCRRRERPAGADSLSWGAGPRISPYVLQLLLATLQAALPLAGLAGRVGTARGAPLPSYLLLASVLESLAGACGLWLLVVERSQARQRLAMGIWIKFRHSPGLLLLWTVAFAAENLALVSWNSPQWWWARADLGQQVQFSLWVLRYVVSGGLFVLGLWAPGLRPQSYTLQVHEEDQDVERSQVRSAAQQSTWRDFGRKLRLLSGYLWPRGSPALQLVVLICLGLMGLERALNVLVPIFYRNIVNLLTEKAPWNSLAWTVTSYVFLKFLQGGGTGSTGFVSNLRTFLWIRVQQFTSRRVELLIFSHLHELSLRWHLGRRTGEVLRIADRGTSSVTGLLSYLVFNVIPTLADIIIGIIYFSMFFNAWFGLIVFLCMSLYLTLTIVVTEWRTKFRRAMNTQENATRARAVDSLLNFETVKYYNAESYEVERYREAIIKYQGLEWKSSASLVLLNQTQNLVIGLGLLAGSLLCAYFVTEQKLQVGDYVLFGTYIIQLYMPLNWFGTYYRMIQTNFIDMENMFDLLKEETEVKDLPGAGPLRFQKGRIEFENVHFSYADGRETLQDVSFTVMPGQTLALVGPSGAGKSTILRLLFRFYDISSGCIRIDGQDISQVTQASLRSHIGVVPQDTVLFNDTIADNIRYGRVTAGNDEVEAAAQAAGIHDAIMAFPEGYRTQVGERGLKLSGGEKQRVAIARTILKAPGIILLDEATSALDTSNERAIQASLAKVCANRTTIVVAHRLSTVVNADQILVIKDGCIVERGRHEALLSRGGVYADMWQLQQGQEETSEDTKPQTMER
Chain of Integrin beta-1 (Homo sapiens) + Integrin alpha-4 (Homo sapiens) (P05556 whole entry, looked up): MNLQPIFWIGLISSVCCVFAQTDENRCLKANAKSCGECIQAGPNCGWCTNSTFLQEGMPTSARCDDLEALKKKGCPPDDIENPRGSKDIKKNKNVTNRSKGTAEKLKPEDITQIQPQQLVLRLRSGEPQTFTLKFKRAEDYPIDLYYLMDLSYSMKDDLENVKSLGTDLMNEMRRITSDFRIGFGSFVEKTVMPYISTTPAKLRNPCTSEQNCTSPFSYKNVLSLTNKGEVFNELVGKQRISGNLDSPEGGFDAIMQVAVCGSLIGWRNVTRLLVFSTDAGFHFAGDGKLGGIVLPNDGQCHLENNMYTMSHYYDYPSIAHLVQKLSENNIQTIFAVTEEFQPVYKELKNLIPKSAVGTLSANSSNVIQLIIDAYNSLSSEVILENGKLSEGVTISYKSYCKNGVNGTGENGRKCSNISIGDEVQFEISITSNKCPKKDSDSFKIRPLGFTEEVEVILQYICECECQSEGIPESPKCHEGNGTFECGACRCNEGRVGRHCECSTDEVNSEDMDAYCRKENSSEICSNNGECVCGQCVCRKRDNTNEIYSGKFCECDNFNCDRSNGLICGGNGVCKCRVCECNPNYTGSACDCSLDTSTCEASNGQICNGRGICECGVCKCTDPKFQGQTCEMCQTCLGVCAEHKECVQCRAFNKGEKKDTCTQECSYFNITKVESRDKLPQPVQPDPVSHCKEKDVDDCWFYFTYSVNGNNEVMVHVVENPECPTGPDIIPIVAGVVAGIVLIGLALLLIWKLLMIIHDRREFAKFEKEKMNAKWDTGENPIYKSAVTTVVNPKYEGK
Chain of Integrin beta-1 (Homo sapiens) + Integrin alpha-4 (Homo sapiens) (P13612 whole entry, looked up): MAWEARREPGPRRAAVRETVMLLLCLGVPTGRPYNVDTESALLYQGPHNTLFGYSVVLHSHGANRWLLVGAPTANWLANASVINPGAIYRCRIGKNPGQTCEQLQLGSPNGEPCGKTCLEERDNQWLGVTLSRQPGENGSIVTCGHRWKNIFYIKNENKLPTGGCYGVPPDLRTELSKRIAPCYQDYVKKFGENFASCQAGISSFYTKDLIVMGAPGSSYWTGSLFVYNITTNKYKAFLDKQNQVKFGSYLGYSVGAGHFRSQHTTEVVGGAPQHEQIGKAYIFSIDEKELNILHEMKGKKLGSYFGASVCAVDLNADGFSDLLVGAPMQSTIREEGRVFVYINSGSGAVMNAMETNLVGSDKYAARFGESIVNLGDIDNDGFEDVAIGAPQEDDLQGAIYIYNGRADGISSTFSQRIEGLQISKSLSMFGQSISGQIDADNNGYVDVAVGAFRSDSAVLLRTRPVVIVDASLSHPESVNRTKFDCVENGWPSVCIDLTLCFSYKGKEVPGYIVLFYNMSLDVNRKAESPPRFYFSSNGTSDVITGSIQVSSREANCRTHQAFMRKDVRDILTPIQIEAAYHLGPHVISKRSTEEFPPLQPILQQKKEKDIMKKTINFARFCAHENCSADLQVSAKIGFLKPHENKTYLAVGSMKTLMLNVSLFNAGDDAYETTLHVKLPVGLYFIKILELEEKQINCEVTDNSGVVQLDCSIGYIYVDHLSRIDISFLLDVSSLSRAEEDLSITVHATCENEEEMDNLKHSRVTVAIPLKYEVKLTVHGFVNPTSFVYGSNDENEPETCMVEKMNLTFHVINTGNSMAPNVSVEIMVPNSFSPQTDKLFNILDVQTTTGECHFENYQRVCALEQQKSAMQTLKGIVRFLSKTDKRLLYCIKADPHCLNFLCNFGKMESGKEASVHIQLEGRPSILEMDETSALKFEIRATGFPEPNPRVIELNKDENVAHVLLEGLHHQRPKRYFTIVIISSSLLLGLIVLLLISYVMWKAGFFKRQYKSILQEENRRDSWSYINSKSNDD

COc1ccc(CN(CCC(c2ccccc2)c2ccc(OC(C)C)cc2)C(=O)CCl)cc1OC (stereo not drawn)
65.9%: double positive events [6]
inactive: percent of DMSO control GFP [1] 101% | GFP response vs DMSO [2] 98.3% | percent response of DMSO control [3] 107% | GFP response vs DMSO [4] 98% | GFP response, % of DMSO [5] 99.7% | vesicle binding response [6] 249% | inhibition [7] -3.57% | superoxide response (% of plate) [8] 94.5% | aptamer binding inhibition [9] 4% | response [10] -6.05% | inhibition [11] -14.7% | response [12] 0.92% | binding (% of control) [13] 93% | efflux inhibition (fraction of control) [14] -0.2 | inhibition [15] 6% | differentiation response [16] 13.9%

O=C1C(Cc2ccccc2)NC(=S)N1c1ccccc1 (stereo not drawn)
inactive: percent of DMSO control GFP [1] 96.1% | GFP response vs DMSO [2] 105% | percent response of DMSO control [3] 92% | GFP response vs DMSO [4] 115% | GFP response, % of DMSO [5] 99.4% | vesicle binding response [6] 179% | inhibition [7] -14.1% | superoxide response (% of plate) [8] 98.2% | aptamer binding inhibition [9] 5% | response [10] -16.9% | inhibition [11] -7.42% | response [12] 13.2% | binding (% of control) [13] 98.7% | efflux inhibition (fraction of control) [14] -0.24 | inhibition [15] 9% | differentiation response [16] -28%
60.7%: double positive events [6]

Nc1nnc(CSCc2ccc(Cl)cc2Cl)s1
active: efflux inhibition (fraction of control) [14] 0.47
58.8%: double positive events [6]
inactive: percent of DMSO control GFP [1] 101% | GFP response vs DMSO [2] 98.7% | percent response of DMSO control [3] 105% | GFP response vs DMSO [4] 105% | GFP response, % of DMSO [5] 105% | vesicle binding response [6] 162% | inhibition [7] -11.8% | superoxide response (% of plate) [8] 95.2% | aptamer binding inhibition [9] -1% | response [10] -6.41% | inhibition [11] 5.12% | response [12] 3.83% | binding (% of control) [13] 112% | inhibition [15] 0% | differentiation response [16] 10.1%

CC(C)N(Cc1nccn1C)C(=O)CC1C(=O)NCCN1Cc1ccccc1C(F)(F)F (stereo not drawn)
71.7%: double positive events [6]
inactive: percent of DMSO control GFP [1] 102% | GFP response vs DMSO [2] 98.7% | percent response of DMSO control [3] 102% | GFP response vs DMSO [4] 97% | GFP response, % of DMSO [5] 103% | vesicle binding response [6] 182% | inhibition [7] 4.27% | superoxide response (% of plate) [8] 82.9% | aptamer binding inhibition [9] -2% | response [10] 2.35% | inhibition [11] -0.01% | response [12] -1.67% | binding (% of control) [13] 102% | efflux inhibition (fraction of control) [14] -0.5 | inhibition [15] 6% | differentiation response [16] -0.18%

CSc1cccc(NC(=O)/C=C/c2ccccc2)c1
62.5%: double positive events [6]
inactive: percent of DMSO control GFP [1] 91.3% | GFP response vs DMSO [2] 90.5% | percent response of DMSO control [3] 88.6% | GFP response vs DMSO [4] 83.1% | GFP response, % of DMSO [5] 80.5% | vesicle binding response [6] 219% | inhibition [7] 15.2% | superoxide response (% of plate) [8] 114% | aptamer binding inhibition [9] 1% | response [10] 1.66% | inhibition [11] 7.39% | response [12] 1.17% | binding (% of control) [13] 104% | efflux inhibition (fraction of control) [14] -0.38 | inhibition [15] 10% | differentiation response [16] 9.01%

CCCc1c(OCCCCc2nn[nH]n2)ccc(C(C)=O)c1O
62.8%: double positive events [6]
inactive: percent of DMSO control GFP [1] 107% | GFP response vs DMSO [2] 107% | percent response of DMSO control [3] 104% | GFP response vs DMSO [4] 111% | GFP response, % of DMSO [5] 112% | vesicle binding response [6] 197% | inhibition [7] -13.2% | superoxide response (% of plate) [8] 115% | aptamer binding inhibition [9] -5% | response [10] 8.37% | inhibition [11] -8.69% | response [12] -6.13% | binding (% of control) [13] 105% | efflux inhibition (fraction of control) [14] -0.16 | inhibition [15] -13% | differentiation response [16] 2.74%

O=C1C2CC=C(Cl)CC2C(=O)N1CCc1c[nH]c2ccccc12 (stereo not drawn)
inactive: percent of DMSO control GFP [1] 90.2% | GFP response vs DMSO [2] 108% | percent response of DMSO control [3] 104% | GFP response vs DMSO [4] 80.9% | GFP response, % of DMSO [5] 97.5% | vesicle binding response [6] 129% | inhibition [7] 16.2% | superoxide response (% of plate) [8] 114% | aptamer binding inhibition [9] 8% | response [10] -5.28% | inhibition [11] 0.6% | response [12] -1.1% | binding (% of control) [13] 103% | efflux inhibition (fraction of control) [14] 0.09 | inhibition [15] 12% | differentiation response [16] -12.3%
55.5%: double positive events [6]

COc1ccccc1/C=C/C(=O)OCCN1CCOCC1
56.7%: double positive events [6]
inactive: percent of DMSO control GFP [1] 99.8% | GFP response vs DMSO [2] 119% | percent response of DMSO control [3] 114% | GFP response vs DMSO [4] 79.8% | GFP response, % of DMSO [5] 103% | vesicle binding response [6] 229% | inhibition [7] -8.09% | superoxide response (% of plate) [8] 126% | aptamer binding inhibition [9] -4% | response [10] -13.3% | inhibition [11] 0.96% | response [12] -0.97% | binding (% of control) [13] 106% | efflux inhibition (fraction of control) [14] 0.27 | inhibition [15] -9% | differentiation response [16] -4.91%

C[C@]12CC[C@@H]3c4ccc(O)cc4CC[C@H]3[C@@H]1CC[C@@H]2O
active: efflux inhibition (fraction of control) [14] 0.68
inactive: percent of DMSO control GFP [1] 98.8% | GFP response vs DMSO [2] 105% | percent response of DMSO control [3] 98.2% | GFP response vs DMSO [4] 132% | GFP response, % of DMSO [5] 98.6% | vesicle binding response [6] 186% | inhibition [7] 5.41% | superoxide response (% of plate) [8] 97.8% | aptamer binding inhibition [9] 1% | response [10] -1.92% | inhibition [11] 21.6% | response [12] 2.25% | binding (% of control) [13] 103% | inhibition [15] 4% | differentiation response [16] 9.54%
63%: double positive events [6]
